Shiga toxin inh: Shiga toxin inhibition. Vero cells, Shiga toxin protein synthesis inhibition reporter. inhibition, % at 38.7 µM. 9.2% of 290,000 active. AID 2315; in the data active means inhibition mostly above about 28%, no sharp cut-off; inactive means mostly below about 43%; further: 0% is about no effect
CHX counter: counter-screen for Shiga toxin inhibitors: cycloheximide protein synthesis inhibition | cell reporter, cycloheximide protein synthesis inhibition counterscreen | max response, % | 12% of 300,000 active; in the data active means max response mostly above about 13%, no sharp cut-off; inactive means mostly below about 14%; further: read at 38.3 µM for the half of the compounds with a filed dose; 0% is about no effect
AMA1-RON2 inh: AMA1-RON2 (P. falciparum) interaction inhibition | AlphaScreen AMA1-biotinylated RON2 peptide binding | Potency, µM (titrated, usually from 58.2 µM), without a hit: at the highest dose activity change, negative = inhibition, hits mostly inhibitors | 0.2% of 360,000 active; active means well fitted inhibition curve with a large enough effect; inconclusive means small, poorly fitted or top-dose-only effect; inactive means no such curve, though single readings can be large or run the other way;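 further: potency means the concentration at half of the fitted maximal effect; 0% = vehicle wells and -100% = peptide control; nearly all actives have a fitted effect of over 45% in size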
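AMA1 (3D7) with his tag at 25 nM final met compounds first, then biotinylated RON2 peptide at 25 nM; detection used donor plus acceptor beads, 10 µg/mL apiece, read by AlphaScreen after 30 min at room temperature.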
Marburg entry inh: blocks Marburg virus binding to or entry into cells | Marburg virus pseudotyped entry inhibition, cell reporter | Potency, µM (top dose mostly 37.8 µM), for inactives: at the top dose activity change, negative = inhibition, usual class: inhibitors | 1.8% of 300,000 active | AID 540276; calls by dose curve; tested in HEK293 cells; further: potency means the concentration at half of the fitted maximal effect; on the % scale 0 is the no-effect control and ±100 the full control effect
LASV entry inh: inhibitors of Lassa virus binding or cell entry. Lassa virus pseudotype entry inhibition, cell reporter. Potency, µM (doses to about 37.9 µM), for inactives: at the highest dose activity change, negative = inhibition, usual class: inhibitors. 1.2% of 300,000 active. AID 540256; calls by dose curve; tested in HEK293 cells; further: potency means the concentration at half of the fitted maximal effect; on the % scale 0 is the no-effect control and ±100 the full control effect; nearly all actives have a fitted effect of over 50% in size
An asterisk follows results filed as active; ? = inconclusive; . = not tested or not shown; [ ] = another dose, or the depositor's remark. Many of the other results were omitted from the sample, so hits are more common in it than they were.

SMILES	Shiga toxin inh	CHX counter	AMA1-RON2 inh	Marburg entry inh	LASV entry inh
COC(=O)C/C=C\[C@@H](C)[C@@H](/C=N\OC[C@@H](O)COCc1ccco1)OC	.	.	.	-14.0%[14.2 µM]	.
Cc1ccc(C(N)=Nc2ccccc2)cc1	46.0	15.9*	-8.1%	.	.
CCN1CCN(C(=O)c2ccc(OCC(=O)Nc3ccc(F)cc3)c(OC)c2)CC1	-11.3	6.4	-7.1%	17.9%[46.1 µM]	13.5%
O=C(Nc1ccc([N+](=O)[O-])cc1)c1cc(Cl)sc1Cl	27.4*	16.7	-2.0%	.	.
C=C(CO[C@@H]1C=C[C@@H](c2ccccc2)O[C@@H]1COC)c1ccccc1	.	.	.	-4.3%[14.2 µM]	.
Cc1ccc(-c2nc3ncccc3o2)cc1NC(=O)C(C)(C)C	-6.2	-2.9	5.1%	.	.
Nc1nc(-c2ccccc2)cc(-c2ccccc2O)n1	15.9	9.2	-2.7%	-25.6%	-1.3%
O=C(Nc1cccnc1)OC1CCCCC1	35.7	18.7*	6.2%	-9.2%[46.1 µM]	17.2%
Cc1nc2ccc(NC(=O)c3sccc3C)cc2s1	63.7*	64.4*	-3.8%	-26.4%	?
Cc1nc(NCCOc2ccccc2)sc1C(=O)Nc1ccccc1	91.9*	58.9*	-5.3%	.	.
Cc1cc(C)c(S(=O)(=O)N2CCN(C(=O)CN3C(=O)NC4(CCCC4)C3=O)CC2)c(C)c1	12.4	-1.3	-7.2%	22.7%	-3.2%
Cc1ccc(NC(=O)c2c(C)nn(-c3ccccc3)c2Cl)cc1	66.1*	35.4*	6.2%	21.8%	-15.4%
COCc1ccc(C(=O)N2CCCC(N3CCN(c4cccc(Cl)c4)CC3)C2)s1 (stereo not given)	.	.	-14.1%	.	.
Cc1cc(C(=O)COC(=O)c2ccco2)c(C)n1Cc1ccco1	-12.5	-2.5	-23.1%	?	14.6µM*
O=C(NCCCN1CCOCC1)c1ccc(Br)cc1	29.5	8.6	-1.3%	?	9.5%
O=C(Nc1ccc(Cl)cc1)ON=C1CCCC1	56.3*	40.3*	-12.9%	?	-11.8%
Cc1ncc(C(=O)Nc2ccccc2)[nH]1	.	.	0.7%	?	?
COc1ccc(N(CC(=O)NCc2ccccc2Cl)S(=O)(=O)c2c(C)nn(C)c2C)cc1	.	.	.	-0.4%[46.1 µM]	-15.6%[46.1 µM]
CN(C(=O)c1cccc(NC(=O)Cc2ccc(NC(=O)C3CCCN(C(=O)C4CC4)C3)cc2)c1)C1CCC1 (stereo not given)	.	.	4.0%	.	.
O=C1N=C(N2C=CC(=C3C=CNC=C3)C=C2)/C(=C/N=NC(=O)c2ccccc2O)S1	53.5*	25.9*	0.0%	.	.
CCOC(=O)Cn1c(=O)c2c(nc(N3CCOCC3)n2Cc2ccccc2)n(C)c1=O	.	.	.	?	-17.4%[46.1 µM]
Cc1nc(Nc2ccccc2Cl)sc1C(=O)Nc1ccccc1	22.0	18.9*	-8.1%	-14.0%	8.2%
CN1C(=O)NC(=O)[C@]2(Cc3ccccc3N3CCN(c4ccccc4)CC32)C1=O (stereo not given in full)	12.8	30.6*	-11.7%	-1.2%	-7.9%
S=C(Nc1ccc(Cl)c(Cl)c1)NN1CCOCC1	-10.7	-7.6	44.1%	-13.3%	-10.1%
Cc1ccc(CNC(=O)c2cccc(-n3cnc4cccnc43)c2)cc1	.	.	.	.	28.9%[46.1 µM]
SMILES	Shiga toxin inh	CHX counter	AMA1-RON2 inh	Marburg entry inh	LASV entry inh
Fc1cccc(-c2cc3nc4c(c(N5CCC6(CC5)OCCO6)n3n2)CCCC4)c1	107.8*	28.3*	2.2%	?	2.6%
c1ccc(OCc2nc3ccccc3[nH]2)cc1	75.4*	48.6*	-9.5%	3.8%	?
Cc1[nH]n(-c2ccccc2)c(=O)c1C=NC1CCCCC1	48.9*	14.0*	1.1%	.	.
COCCN=c1scc(-c2ccco2)n1/N=C/c1ccc(O)c(O)c1O	53.9	11.2	-23.9%	0.2%[46.1 µM]	-25.1%
Cc1ccc(OCC(=O)O/N=C(\N)Cc2cccs2)cc1C	.	.	55.1%	9.2%[46.1 µM]	8.2%
O=C(Nc1ccccc1)c1cnc[nH]1	66.8*	30.4*	0.0%	4.6%	-24.1%
N#C/C(=C\C=C\c1ccccc1[N+](=O)[O-])C(=O)NCc1ccccc1	26.4	31.2*	-16.2%	?	10µM*
CC(=O)c1cc(-c2ccccc2)n(CCC(=O)NCc2ccc(C)cc2)c1C	.	.	.	.	-11.8%[46.1 µM]
Cc1cccc(-c2noc(-c3cc(-c4ccc(F)cc4)n[nH]3)n2)c1	.	.	.	.	-2.9%[46.1 µM]
Cc1ccc(O[C@@H]2[C@H](O)CO[C@@H]2/C=C/C#Cc2ccc(C(C)(C)C)cc2)cc1	.	.	.	-34.7%[14.2 µM]	.
CC(=O)C1=C(O)C(=O)N(c2ccc(S(N)(=O)=O)cc2)C1c1cccc([N+](=O)[O-])c1 (stereo not given)	26.4	-2.3	-4.6%	.	.
O=C(Nc1ccc(-n2cccn2)cc1)C1CCCCN1Cc1cccc2cccnc12 (stereo not given)	11.0	24.3*	43.3%	?	-10.0%[46.1 µM]
COC(=O)c1ccc2c(c1)NC1=C(C(=O)CC(C)(C)C1)C(c1ccncc1)N2 (stereo not given)	83.6*	42.2*	-6.1%	?	-15.1%
CC(C)C(=O)Nc1ccc(NC(=S)NC(=O)c2ccccc2F)cc1	29.7	15.1*	10.3%	-15.1%	?
COc1ccc(SCCN2CC[C@@H](O)CCC2=O)cc1	.	.	-7.7%	.	.
CCOC(=O)c1ccc(NC(=S)N2CCCC(C)C2)cc1 (stereo not given)	62.1*	13.0*	-20.6%	17.5%[46.1 µM]	-17.1%
Cc1ccc(S(=O)(=O)CC(=O)c2ccc([N+](=O)[O-])cc2)cc1	-3.7	5.3	-3.9%	.	.
